Several values for one entry are separate records, joined by “and”; a condition that tells them apart may be missing. Equal values may be shown once. The panel holds about 83,000 compounds, 20% with a hit somewhere; the sample as a whole holds those more often.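 The test compound was applied at a single concentration to cells in 96-well plates for 48 hours, and percent growth was recorded.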 Values without a mark were called inactive. Activity calls are given as the source filed them. The calls were made as follows: active = growth percent below 10; inactive = the rest.

The assay deals with MDA-MB-468 breast. Briefly: NCI-60 one-dose screen, 48 h (100 = growth as untreated, 0 = no growth, -100 = all killed). As to conditions: 10 µM unless noted.
For the compound `N#C/C(=C\c1ccc2ccccc2c1)c1cc2ccccc2[nH]1`, the growth was 30.5%.

For `CC(C)NC1CCC(Nc2ccnc3cc(Cl)ccc23)CC1` (stereo not given), the growth is 62.3%.

In the case of `c1ccc2c(c1)Cc1ccccc1N2CCN1CCCCC1`, the growth is 99.4%.

As for `CN(C)c1ccc(/C=C/c2sc3ccc4ccccc4c3[n+]2C)cc1`, the growth was -86.4% (active).

For the compound `COc1cc2ncnc(-n3ncc4cc(NC(=O)Nc5ccccc5)ccc43)c2cc1OC`, the growth is -67% (active).

Regarding `N#Cc1nc(-c2ccc(Cl)cc2)oc1N1CCC(S(=O)(=O)N2CCOCC2)CC1`, the growth is 97.5%.

On to `COc1cc(OC)c(/C=C/c2cc[n+](C)c3ccccc23)c(OC)c1`, for which the growth was -20.6% (active).

On to `COc1ccc(-c2oncc2-c2cc(OC)c3c(c2)OCO3)cc1`, for which the growth was 10.3%.

In the case of `CN(C)c1ccc(/C=C/c2c(F)cccc2F)cc1`, the growth is 81.3%.

On to `O=C(CSc1nccc(Nc2ccc(S(=O)(=O)Nc3ccccn3)cc2)n1)c1ccc(Cl)cc1`, for which the growth is 81.2%.

In the case of `O=C(Cc1ccc(/C=C/C(=O)c2ncc[nH]2)cc1)Nc1ccc(F)cc1`, the growth is 4.59% (active).

For `Cn1cc(-c2nonc2-c2cn(C)c3ccc(Br)cc23)c2ccccc21`, the growth is 42.8%.

For the compound `O=S(=O)(NCCNc1cc(-c2cn(-c3ccccc3)nc2-c2cccc(O)c2)ccn1)c1ccc(Cl)cc1`, the growth is -24.6% (active).

For the compound `C=CCn1cc(-c2nc3ccccc3s2)c2cc(-c3ccc4c5c(cccc35)C(=O)N(CCO)C4=O)ccc21`, the growth is 96%.

On to `C[C@@H]1C(=O)N(C[C@H](Cc2ccccc2)NC(=O)OCc2ccccc2)[C@]1(Cc1ccccc1)C(=O)OCc1ccccc1`, for which the growth is 24.6%.

Turning to `O=C(Nc1cccc(Cl)c1)Nc1ncc(CCNc2ncnc3ccsc23)s1`, the growth was 6.87% (active).

Turning to `COc1ccc(-c2cn[nH]c2-c2cc(OC)c(OC)c(OC)c2)cc1OCc1ccccc1`, the growth is -5.94% (active).

As for `COC(=O)[C@]12CC[C@@H](C)[C@H](C)[C@@H]1C1=CC[C@@H]3[C@@]4(C)C(C=O)=C[C@@](C)(COC(C)=O)C4=CC[C@@]3(C)[C@]1(C)CC2`, the growth was -3.02% (active).

Take `CCN(CC)CCOC(=O)c1cc(OCc2ccccc2)c(OCc2ccccc2)c(OCc2ccccc2)c1`: the growth was 44%.

For the compound `O=C(CNc1nnc(-c2ccc(Cl)cc2)o1)Nc1ccc(-c2nc3ccccc3s2)cc1`, the growth is -10.2% (active).

`COC(=O)C1=C(C(=O)ONCCN(C)C)C2C=CC1(C(Cc1ccccc1)Nc1ccc(F)cc1)O2` (stereo not given): the growth was 75.3%.

`Cc1ccc2c(n1)C(=O)C(Cl)=C(Nc1cccc(C)c1C)C2=O`: the growth is -63.3% (active).

Take `OC(Cc1cccnc1)c1ccccc1` (stereo not given): the growth was 111%.

As to `CN1CCN(Cc2ccc(NC(=O)c3cncc(C#Cc4ccc(N)nc4)c3)cc2C(F)(F)F)CC1`, the growth is -8.99% (active).

Regarding `N#C/C(=C\c1ccc(-c2cccc(Cl)c2)o1)C(=O)Nc1ncc(Cc2ccc(Cl)cc2)s1`, the growth was 47%.

Regarding `N=C(N)c1ccc(-c2ccc(-c3ccccc3)o2)nc1`, the growth is 59.9%.

`COc1cc(OC)c(S(=O)(=O)NNC(=O)c2ccncc2)cc1C(=O)/C=C/c1ccc(C)cc1`: the growth is 38.3%.

With `Nc1ccc(-c2cc3c(NCc4ccccc4)ncnc3s2)cc1`, the growth is 4.36% (active).

As for `Cc1[nH]c(=O)[nH]c(=O)c1Br`, the growth is 107%.

Regarding `COc1cc2cc(Oc3cccc(NC(=O)Nc4cc(C(F)(F)F)cc(C(F)(F)F)c4)c3)c(C)nc2cc1OC`, the growth was -8.12% (active).

Consider `Clc1nccc2c(-c3csc(-c4c[nH]c5ccc(Br)cc45)n3)c[nH]c12`, for which the growth was 26.9%.

As for `CC(=O)Nc1nc(C(=O)N2N=C(C)/C(=C/c3ccc(Cl)cc3)C2=O)cs1`, the growth was 103%.

On to `COc1ccc(/C=C2\COc3ccc(O)c(O)c3C2=O)c(OC)c1`, for which the growth is 27.9%.

For the compound `Clc1ccc2[nH]cc(-c3nn4cc(-c5cccnc5)nc4s3)c2c1`, the growth is 98.1%.

Regarding `COc1ccc(C(C)c2cc(OC)c(OC)c(OC)c2)cc1` (stereo not given), the growth was 41.6%.

For `CCC(=O)Oc1ccc(/C(=C(\C)c2ccccc2)c2ccc(OCCN3CCCCC3)cc2)cc1`, the growth was 70.3%.

As for `O=C(NCN1C(=O)c2cccc3cccc(c23)C1=O)N1CCC(Cc2ccccc2)CC1`, the growth is 101%.

Turning to `O=C(O)C1CCCN1C(=O)OCc1ccccc1` (stereo not given), the growth is 115%.

With `Cn1c(SSc2ccc(-c3cccnc3)n2C)ccc1-c1cccnc1`, the growth was 72.3% and 93.8%.

Turning to `CC1(C)CC[C@]2(C(=O)OC(=O)[C@]34CCC(C)(C)C[C@@H]3C3=CC[C@@H]5[C@@]6(C)CCC(=O)C(C)(C)[C@@H]6CC[C@@]5(C)[C@]3(C)CC4)CC[C@]3(C)C(=CC[C@@H]4[C@@]5(C)CCC(=O)C(C)(C)[C@@H]5CC[C@]43C)[C@H]2C1`, the growth was 61.5% [100 µM].

Source of the values: PubChem BioAssay (NCI).
